Results filed as inconclusive are left out. Calls of active or inactive are those of the source. Unless noted, calls come from the whole dose curve; as a rule, active = well fitted curve in the direction sought with a large enough effect; inconclusive = small, poorly fitted or top-dose-only effect, or another doubt; inactive = no such curve, though single readings can be large; an effect the other way counts as inactive or inconclusive.
Experiments:
[1] = AP1 Signaling Pathway (AID 357; active = well fitted curve in either direction with a large enough effect, not every such curve was filed as active;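 note: ME-180 reporter cells stimulated with EGF at its EC50 level; % is set by controls: 0 for no effect and ±100 for the full control effect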); conditions: ME-180 AP-1-bla reporter, EGF-induced, beta-lactamase ratio, 5 h; at 7.69 µM (top of the series) unless noted
Outline: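 AP-1-bla ME-180 cells, Opti-MEM + 0.5% dialyzed FBS, plated overnight 37 °C. Cpd titration + EC50 EGF, 5 h 37 °C. CCF4 2.5 h RT; ex 405, em 460/530 ratio → %activity, AC50.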

[2] = target: Cytochrome P450 1A2 (Homo sapiens) (UniProt P05177); experiment: p450-cyp1a2 (AID 410; calls by dose curve; note: potency is the fitted concentration of half-maximal effect)
Outline: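 20nM CYP1A2 with 100uM Luciferin-ME (at Km) in 100mM KPO4; compound preincubated 10 min, NADPH regeneration added, 60 min at room temperature. Luciferin quantified by luminescence after detection reagent; normalized to 57 uM furafylline.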

[3] = NFAT Signaling Pathway (AID 444; active = well fitted curve in either direction with a large enough effect, not every such curve was filed as active;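 note: carbachol stimulus at about its EC50 of 1 µM final; % is set by controls: 0 for no effect and ±100 for the full control effect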); conditions: Jurkat NFAT-bla M1, carbachol, beta-lactamase ratio, 5 h; at 7.69 µM (top of the series) unless noted
Outline: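 Jurkat cells carrying an NFAT-driven β-lactamase reporter and co-transfected muscarinic M1 receptor were treated with compound plus carbachol (1 uM final, an EC50 level) for 5 h at 37 °C. CCF4 loading followed for 1 h at RT; 460/530 nm ratio gave %activity.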

[4] = Stat Signaling Pathway (AID 446; active = well fitted curve in either direction with a large enough effect, not every such curve was filed as active;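 note: ME-180 cervical cancer cells given 40 pM IL-6 alongside compound; SIE-controlled beta-lactamase reporter measured as 460/530 nm FRET emission ratio; % is set by controls: 0 for no effect and ±100 for the full control effect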); conditions: ME-180 SIE beta-lactamase reporter, IL-6 stimulated, 5 h; at 7.69 µM (top of the series) unless noted
Outline: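 ME-180 SIE-bla cells; overnight plating; cpd + IL-6 40 pM, 5 h, 37 C; LiveBLAzer 2.5 h RT; 460/530 nm emission ratio. Normalized to 300 pM IL-6 and 125 nM JAK inhibitor controls.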

[5] = target: Glucocorticoid receptor (Homo sapiens) (UniProt P04150); experiment: GR-GFP Redistribution (AID 450;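 active = compounds whose dose series gives a full or clear partial fitted curve of increased nuclear translocation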; note: potency is the fitted concentration of half-maximal effect); conditions: U2OS GR-GFP nuclear translocation, laser cytometry, 2 h
[6] = target: Glucocorticoid receptor (Homo sapiens) (UniProt P04150); experiment: GR-EFC Redistribution (AID 451; calls by dose curve; note: potency is the fitted concentration of half-maximal effect); conditions: CHO-K1 GR-EFC translocation, beta-gal luminescence, 2 h
Outline: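 CHO-K1 cells stably expressing nuclear-localized β-gal enzyme acceptor and GR fused C-terminally to the enzyme donor fragment; ligand-driven nuclear translocation restores β-gal by complementation. Compounds titrated up to 46 uM final, 2 h at 37 °C; luminescence read.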

[7] = target: Mitogen-activated protein kinase 10 (Mus musculus) (UniProt Q61831); experiment: JNK3 AlphaScreen Assay (AID 530; active = well fitted curve in either direction with a large enough effect, not every such curve was filed as active;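 note: kinase came from lysate of stimulated human HepG2 cells; signal reports phosphorylation of biotinylated GST-cJun 1-79 at Ser73 with 10 µM ATP; % is set by controls: 0 for no effect and ±100 for the full control effect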)
Outline: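 Inhibitors reduce antibody binding to phosphorylated biotin-cJun, lowering AlphaScreen luminescence. Lysates from HepG2 cells pre-activated by IL-1beta plus TNF-alpha supplied JNK3; compounds were titrated.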

[8] = target: Cytochrome P450 2C19 (Homo sapiens) (UniProt P33261); experiment: qHTS Assay for Inhibitors and Substrates of Cytochrome P450 2C19 (AID 899); note: potency is the fitted concentration of half-maximal effect; nearly all actives have a fitted effect of over 60% in size
Outline: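 Human CYP2C19 (5nM) with Luciferin-H EGE at 10uM (its KM) in 50mM KPO4 was preincubated with compound for 10 min at 37C. NADPH regeneration started a 60 min 37C reaction. Luciferin was read by luminescence, normalized to 57uM ketoconazole.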

[9] = Confirmation and Secondary Assay for Modulators of Hemoglobin Beta Chain Splicing at IVS2 654 locus (AID 910); note: % of control where 0% means no effect
Outline: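 HeLa cells stably carrying EGFP interrupted by mutant beta-globin IVS2-654 intron (CMV-driven) were treated with compound for 2 days at 37C; corrected splicing was scored as total peak GFP intensity per well (488 nm excitation, 500-520 nm emission).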

[10] = Confirmation and Secondary Assay for Modulators of Hemoglobin Beta Chain Splicing at IVS2 705 locus (AID 930);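 note: HeLa cells stably expressing the EGFP-705 splicing reporter; GFP fluorescence per well restored by corrected splicing of the IVS2-705 intron in EGFP; % of control where 0% means no effect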
Outline: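 Read-out: total peak GFP fluorescence per well (488 nm excitation, 500-520 nm emission) by laser-scanning cytometry. Cells: HeLa EGFP-705 splicing reporter, 2 days compound exposure in Optimem/2% FCS.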

[11] = qHTS Assay for Lipid Storage Modulators (AID 1519; calls by dose curve); conditions: Drosophila S3 cells, BODIPY lipid droplet/cell ratio, laser cytometry, cells loaded with oleic acid; for activity change, negative = inhibition: at 57.5 µM (top of the series)
Outline: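 Cells seeded at 5,000 per well were treated with compounds over a concentration series and loaded with oleic acid (400 uM, as added). Lipid droplet fluorescence (488 nm excitation, 500-530 nm channel) was read by laser-scanning cytometry and normalized to 20 uM Triacsin C.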

[12] = target: Ubiquitin carboxyl-terminal hydrolase 1 (Homo sapiens) (UniProt O94782); experiment: Inhibitors of USP1/UAF1: Pilot qHTS (AID 504865);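 note: rhodamine fluorescence freed from ubiquitin-rhodamine substrate followed over time; top concentration of the series differs between compounds; % is set by controls: 0 for no effect and ±100 for the full control effect; nearly all actives have a fitted effect of over 35% in size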
Outline: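 In 50mM HEPES pH 7.8 containing 0.5mM EDTA, 1mM TCEP, 0.1 mg/ml BSA and 0.01% Tween-20, 1nM USP1/UAF1 is exposed to compound for 15 min, then Ub-Rho (150nM final) is added and fluorescence is read over time.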

[13] = target: Calcium and integrin-binding protein 1 (Homo sapiens) (UniProt Q99828); experiment: Primary qHTS for Identification of Calcium Integrin Binding Protein 1 (CIB1) Competitor (AID 1508620)
Outline: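 Fluorescence polarization competition: CIB1-GST (1 uM final) preincubated with compound 15 min at room temperature, then FITC-labeled alphaIIb peptide (100 nM final) added for another 15 min. Polarization read at Ex 480/Em 540.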

[14] = Primary qHTS for small molecule stabilizers of the endoplasmic reticulum resident proteome: Secreted ER Calcium Modulated Protein (SERCaMP) assay (AID 1508630); note: % is set by controls: 0 for no effect and ±100 for the full control effect
Outline: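 GLuc-SERCaMP-expressing SH-SY5Y cells, pretreated 16 h with compound, are challenged with thapsigargin to empty ER calcium stores; after 4 h, coelenterazine is added directly to the medium and luminescence is imaged.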

[15] = target: N-terminal Xaa-Pro-Lys N-methyltransferase 1 (Homo sapiens) (UniProt Q9BV86); experiment: Confirmatory qHTS for Inhibitors of N-terminal methyltransferase 1 (NTMT1): MTaseGlo Assay (AID 1645874);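 note: luminescence from SAH made as NTMT1 methylates SPKRIA peptide using SAM; 0% = DMSO control and -100% = no-enzyme control; nearly all actives have a fitted effect of over 65% in size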
Outline: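 Luminescent MTase-Glo read-out of SAH. 125 nM NTMT1, 100 uM SAM, 1 uM SPKRIA substrate, 30 min RT reaction after 15 min compound preincubation. Normalized to no-enzyme and DMSO controls; Hill fit.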

[16] = target: 3',5'-cyclic-AMP phosphodiesterase 4B (Homo sapiens) (UniProt Q07343); experiment: qHTS Assay for Inhibitors of PDE-IV (AID 607; active = well fitted activation curve with a large enough effect in the main read-out, with a control signal flat, not every such curve was filed as active; note: % of control where 0% means no effect)
Outline: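 ACTOne HEK293 cells carry a modified cAMP-gated CNG channel and express endogenous PDE4; plated 1000 cells/well, compounds up to 22.9 uM final. Membrane-potential dye fluorescence (ex 535/em 590) was read; parental cells received 10 uM forskolin + 100 uM RO 20-1724.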

[17] = target: Cytochrome P450 3A4 (Homo sapiens) (UniProt P08684); experiment: qHTS Assay for Inhibitors and Substrates of Cytochrome P450 3A4 (AID 884); note: potency is the fitted concentration of half-maximal effect; nearly all actives have a fitted effect of over 50% in size
Outline: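 20 nM human CYP3A4 with 25 uM Luciferin-PPXE (at KM) in 200 mM KPO4, preincubated 10 min with compound; NADPH regeneration started a 60 min RT reaction. Luciferin detected by luminescence, normalized to 57 uM ketoconazole as full inhibition.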

[18] = target: Cytochrome P450 3A4 (Homo sapiens) (UniProt P08684); experiment: qHTS Assay for Activators of Cytochrome P450 3A4 (AID 885); note: nearly all actives have a fitted effect of over 65% in size
Outline: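 20nM CYP3A4 + 25uM Luciferin-PPXE (=KM), 200mM KPO4; cpd 10 min RT; NADPH regen, 60 min RT; stop w/ detection buffer, 20 min; luminescence. Normalized to 57 uM ketoconazole.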

[19] = target: Dual specificity protein kinase CLK4 (Homo sapiens) (UniProt Q9HAZ1); experiment: qHTS Assay for Inhibitors of CDC-like Kinase 4 (Kinase-Glo Assay) (AID 1770); note: potency is the fitted concentration of half-maximal effect; nearly all actives have a fitted effect of over 65% in size
Outline: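 Substrate mix (RS peptide 100 uM, ATP 1 uM) dispensed, compound pinned in, then Clk4 added to 25 nM final. Incubated 4.5 h at RT; Kinase-Glo reagent added, luminescence read after 5 min.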

[20] = target: Dual specificity protein kinase CLK4 (Homo sapiens) (UniProt Q9HAZ1); experiment: qHTS Assay for Inhibitors of CDC-like Kinase 4 (ADP-Glo Assay) (AID 1771); note: potency is the fitted concentration of half-maximal effect; nearly all actives have a fitted effect of over 70% in size
Outline: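 25 nM Clk4 with 100 uM RS repeat peptide and 1 uM ATP (final) in buffer with 2 mM MgCl2, 0.5 mM EGTA, 2.5 mM DTT, 0.01% Triton X-100; 1 h at room temperature; ADP-Glo luminescence for ADP formed.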

[21] = target: Dual specificity protein kinase CLK4 (Homo sapiens) (UniProt Q9HAZ1); experiment: qHTS Assay for Inhibitors of CDC-like Kinase 4 (ADP-FP Assay) (AID 1795); note: potency is the fitted concentration of half-maximal effect; nearly all actives have a fitted effect of over 60% in size
Outline: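 Clk4 6.25 nM; RS peptide 100 uM; ATP 1 uM; 25 mM Tris pH 7.5, 10 mM MgCl2; 1 h reaction. ADP detected via antibody/orange tracer FP displacement; TG003 positive control.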

[22] = Confirmatory qHTS for small molecule stabilizers of the endoplasmic reticulum resident proteome: Secreted ER Calcium Modulated Protein (SERCaMP) assay (AID 1508628); note: potency is the fitted concentration of half-maximal effect; nearly all actives have a fitted effect of over 40% in size
Outline: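 SH-SY5Y cells stably expressing GLuc-SERCaMP, treated 16 h with compound (primary 1.53, 7.67, 38.3 uM; confirmation 11 concentrations, up to 76.6 uM), then 100 nM thapsigargin for 4 h. Secreted Gaussia luciferase in medium read by coelenterazine luminescence.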

[23] = target: Lysosomal acid glucosylceramidase (Homo sapiens) (UniProt P04062); experiment: Glucocerebrosidase-p2 (AID 348; in the data active = potency below about 10 µM; note: potency is the fitted concentration of half-maximal effect); conditions: purified GBA, blue fluorogenic substrate, 40 min
Outline: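 Compounds titrated from 0.6 nM upwards against 0.2 nM enzyme in pH 5.9 citric acid/KH2PO4, taurocholate, tween-20; blue fluorogenic substrate 80 uM, 40 min room temperature, stopped and read Ex 365/Em 440 for AC50.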

[24] = target: Rap guanine nucleotide exchange factor 3 (Homo sapiens) (UniProt O95398); experiment: Confirmatory qHTS for antagonist of cAMP-regulated guanine nucleotide exchange factor 3 (EPAC1) (AID 1645880);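 note: plate controls were DMSO only for no effect and full effect of the ATA control for full effect; nearly all actives have a fitted effect of over 55% in size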
Outline: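 Nucleotide exchange uses 100 nM EPAC1, 250 nM RAP1B-BODIPY-GDP and 50 uM GDP, with compounds in a concentration-titration series. After 5 min at room temperature, fluorescence (480 nm ex/540 nm em) is read every 5 min for 30 min. Data are normalized to control ATA and DMSO.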

[25] = target: Rap guanine nucleotide exchange factor 3 (Homo sapiens) (UniProt O95398); experiment: Confirmatory qHTS for agonist of cAMP-regulated guanine nucleotide exchange factor 3 (EPAC1) (AID 1645881);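 note: EPAC1 catalysed release of BODIPY-GDP from Rap1B seen as fluorescence loss; 100% = effect of cAMP agonist control; nearly all actives have a fitted effect of over 75% in size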
[26] = target: Rap guanine nucleotide exchange factor 4 (Homo sapiens) (UniProt Q8WZA2); experiment: Confirmatory qHTS for agonist of cAMP-regulated guanine nucleotide exchange factor 4 (EPAC2) (AID 1645884);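 note: nucleotide exchange releases bodipy-GDP from Rap1 and this lowers its fluorescence; % is set by controls: 0 for no effect and ±100 for the full control effect; nearly all actives have a fitted effect of over 65% in size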
[27] = target: Rap guanine nucleotide exchange factor 4 (Homo sapiens) (UniProt Q8WZA2); experiment: Confirmatory qHTS for antagonist of cAMP-regulated guanine nucleotide exchange factor 4 (EPAC2) (AID 1645885); note: % is set by controls: 0 for no effect and ±100 for the full control effect; nearly all actives have a fitted effect of over 25% in size
[28] = measured here: cell count channel max response
[29] = measured here: lipid channel max response

Ubiquitin carboxyl-terminal hydrolase 1 (Homo sapiens), sequence (O94782 whole entry, looked up): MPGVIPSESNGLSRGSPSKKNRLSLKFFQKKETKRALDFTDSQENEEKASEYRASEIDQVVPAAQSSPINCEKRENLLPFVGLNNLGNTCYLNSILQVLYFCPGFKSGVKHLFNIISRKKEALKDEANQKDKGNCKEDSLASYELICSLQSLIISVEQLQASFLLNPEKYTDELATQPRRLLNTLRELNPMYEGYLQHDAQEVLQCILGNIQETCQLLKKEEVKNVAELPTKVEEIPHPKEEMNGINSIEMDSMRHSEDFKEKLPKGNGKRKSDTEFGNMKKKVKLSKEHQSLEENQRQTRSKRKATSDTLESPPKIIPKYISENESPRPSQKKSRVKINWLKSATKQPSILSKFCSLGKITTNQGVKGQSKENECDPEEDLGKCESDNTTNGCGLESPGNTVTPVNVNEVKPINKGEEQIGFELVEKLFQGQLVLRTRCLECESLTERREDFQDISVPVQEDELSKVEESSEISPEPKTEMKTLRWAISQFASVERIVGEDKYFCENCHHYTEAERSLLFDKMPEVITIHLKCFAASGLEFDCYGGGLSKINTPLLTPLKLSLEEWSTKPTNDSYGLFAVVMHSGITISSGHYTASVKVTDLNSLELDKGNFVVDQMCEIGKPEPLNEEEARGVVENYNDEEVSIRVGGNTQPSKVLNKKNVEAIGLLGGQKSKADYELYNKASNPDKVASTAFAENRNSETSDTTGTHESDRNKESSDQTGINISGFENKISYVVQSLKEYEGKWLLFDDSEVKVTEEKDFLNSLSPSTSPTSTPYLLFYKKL
Cytochrome P450 3A4 (Homo sapiens), sequence (P08684 whole entry, looked up): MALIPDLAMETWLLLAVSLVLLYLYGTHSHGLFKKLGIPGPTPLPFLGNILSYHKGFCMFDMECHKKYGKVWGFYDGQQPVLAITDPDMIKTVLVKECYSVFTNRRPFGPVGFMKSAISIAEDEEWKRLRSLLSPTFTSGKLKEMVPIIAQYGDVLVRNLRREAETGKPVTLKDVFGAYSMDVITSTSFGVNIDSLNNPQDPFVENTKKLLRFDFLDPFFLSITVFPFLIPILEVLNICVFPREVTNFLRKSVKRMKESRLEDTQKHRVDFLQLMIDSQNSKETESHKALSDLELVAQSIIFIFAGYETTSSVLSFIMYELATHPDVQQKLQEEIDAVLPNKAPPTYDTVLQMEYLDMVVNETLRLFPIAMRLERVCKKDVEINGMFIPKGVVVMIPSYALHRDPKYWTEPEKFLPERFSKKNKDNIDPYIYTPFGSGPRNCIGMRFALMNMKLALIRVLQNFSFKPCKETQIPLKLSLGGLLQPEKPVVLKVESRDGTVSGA
Cytochrome P450 1A2 (Homo sapiens), sequence (P05177 whole entry, looked up): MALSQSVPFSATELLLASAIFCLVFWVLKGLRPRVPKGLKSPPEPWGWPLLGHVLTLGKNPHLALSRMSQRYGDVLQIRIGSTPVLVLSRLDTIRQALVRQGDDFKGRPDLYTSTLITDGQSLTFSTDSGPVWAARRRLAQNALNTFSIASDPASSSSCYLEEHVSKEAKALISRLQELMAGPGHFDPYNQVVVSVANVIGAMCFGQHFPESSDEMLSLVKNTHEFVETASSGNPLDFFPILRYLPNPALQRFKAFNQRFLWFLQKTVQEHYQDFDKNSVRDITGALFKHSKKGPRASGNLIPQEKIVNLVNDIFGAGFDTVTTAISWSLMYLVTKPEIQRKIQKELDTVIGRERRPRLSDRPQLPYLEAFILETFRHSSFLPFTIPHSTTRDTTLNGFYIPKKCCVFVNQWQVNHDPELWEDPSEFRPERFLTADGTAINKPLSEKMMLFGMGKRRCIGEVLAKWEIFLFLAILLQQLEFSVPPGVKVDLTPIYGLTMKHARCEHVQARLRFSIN
Calcium and integrin-binding protein 1 (Homo sapiens), sequence (Q99828 whole entry, looked up): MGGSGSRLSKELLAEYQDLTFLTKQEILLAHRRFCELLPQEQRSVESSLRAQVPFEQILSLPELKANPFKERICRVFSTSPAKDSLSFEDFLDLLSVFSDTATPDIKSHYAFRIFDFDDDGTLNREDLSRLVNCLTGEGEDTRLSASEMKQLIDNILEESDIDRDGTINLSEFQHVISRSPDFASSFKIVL
Glucocorticoid receptor (Homo sapiens), sequence (P04150 whole entry, looked up, the tested form may be a part): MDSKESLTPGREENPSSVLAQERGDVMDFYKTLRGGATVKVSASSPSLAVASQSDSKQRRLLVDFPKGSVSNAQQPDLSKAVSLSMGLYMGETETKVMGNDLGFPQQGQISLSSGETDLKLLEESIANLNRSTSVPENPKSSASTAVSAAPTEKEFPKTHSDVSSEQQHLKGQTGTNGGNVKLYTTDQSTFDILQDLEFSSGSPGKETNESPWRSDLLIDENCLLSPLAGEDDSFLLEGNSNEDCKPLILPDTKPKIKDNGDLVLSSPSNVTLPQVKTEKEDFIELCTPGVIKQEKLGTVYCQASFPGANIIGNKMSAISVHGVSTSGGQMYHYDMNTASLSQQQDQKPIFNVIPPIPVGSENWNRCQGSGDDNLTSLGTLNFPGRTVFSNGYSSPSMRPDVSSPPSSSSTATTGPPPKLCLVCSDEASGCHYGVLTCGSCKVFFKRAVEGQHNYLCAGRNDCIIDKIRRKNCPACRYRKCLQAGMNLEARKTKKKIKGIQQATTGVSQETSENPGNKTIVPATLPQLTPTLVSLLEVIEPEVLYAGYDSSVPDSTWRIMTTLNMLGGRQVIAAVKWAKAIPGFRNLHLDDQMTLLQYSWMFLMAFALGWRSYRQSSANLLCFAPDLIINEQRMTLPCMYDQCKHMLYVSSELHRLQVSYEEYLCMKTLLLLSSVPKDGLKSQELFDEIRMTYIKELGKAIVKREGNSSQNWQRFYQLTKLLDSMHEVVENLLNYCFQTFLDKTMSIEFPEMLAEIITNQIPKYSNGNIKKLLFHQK
Cytochrome P450 2C19 (Homo sapiens), sequence (P33261 whole entry, looked up): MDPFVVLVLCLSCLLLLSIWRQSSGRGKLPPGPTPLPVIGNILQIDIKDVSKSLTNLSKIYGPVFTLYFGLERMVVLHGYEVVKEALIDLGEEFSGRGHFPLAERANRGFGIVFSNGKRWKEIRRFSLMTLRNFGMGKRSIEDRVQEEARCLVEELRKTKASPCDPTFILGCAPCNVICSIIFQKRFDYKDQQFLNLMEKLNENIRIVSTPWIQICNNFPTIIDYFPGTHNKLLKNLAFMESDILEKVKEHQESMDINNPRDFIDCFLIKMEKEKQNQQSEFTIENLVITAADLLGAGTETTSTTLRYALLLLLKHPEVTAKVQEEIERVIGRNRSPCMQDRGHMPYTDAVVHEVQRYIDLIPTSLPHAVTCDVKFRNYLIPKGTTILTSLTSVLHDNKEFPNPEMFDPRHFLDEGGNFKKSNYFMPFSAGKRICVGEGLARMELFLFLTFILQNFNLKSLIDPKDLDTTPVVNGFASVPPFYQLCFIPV
Dual specificity protein kinase CLK4 (Homo sapiens), sequence (Q9HAZ1 whole entry, looked up): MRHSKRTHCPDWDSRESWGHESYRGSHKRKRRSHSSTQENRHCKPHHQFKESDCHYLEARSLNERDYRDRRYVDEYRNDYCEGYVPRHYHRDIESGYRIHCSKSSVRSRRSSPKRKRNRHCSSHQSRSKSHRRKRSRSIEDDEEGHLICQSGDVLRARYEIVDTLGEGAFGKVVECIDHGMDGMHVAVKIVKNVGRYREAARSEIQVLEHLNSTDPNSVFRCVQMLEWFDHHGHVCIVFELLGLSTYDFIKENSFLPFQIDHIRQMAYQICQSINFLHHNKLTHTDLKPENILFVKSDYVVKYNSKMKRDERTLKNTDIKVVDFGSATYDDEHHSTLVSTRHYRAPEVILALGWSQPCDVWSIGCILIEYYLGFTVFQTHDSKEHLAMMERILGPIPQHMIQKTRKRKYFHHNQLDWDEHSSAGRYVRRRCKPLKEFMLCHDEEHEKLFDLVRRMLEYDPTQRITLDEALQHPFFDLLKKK
Rap guanine nucleotide exchange factor 3 (Homo sapiens), sequence (O95398 whole entry, looked up): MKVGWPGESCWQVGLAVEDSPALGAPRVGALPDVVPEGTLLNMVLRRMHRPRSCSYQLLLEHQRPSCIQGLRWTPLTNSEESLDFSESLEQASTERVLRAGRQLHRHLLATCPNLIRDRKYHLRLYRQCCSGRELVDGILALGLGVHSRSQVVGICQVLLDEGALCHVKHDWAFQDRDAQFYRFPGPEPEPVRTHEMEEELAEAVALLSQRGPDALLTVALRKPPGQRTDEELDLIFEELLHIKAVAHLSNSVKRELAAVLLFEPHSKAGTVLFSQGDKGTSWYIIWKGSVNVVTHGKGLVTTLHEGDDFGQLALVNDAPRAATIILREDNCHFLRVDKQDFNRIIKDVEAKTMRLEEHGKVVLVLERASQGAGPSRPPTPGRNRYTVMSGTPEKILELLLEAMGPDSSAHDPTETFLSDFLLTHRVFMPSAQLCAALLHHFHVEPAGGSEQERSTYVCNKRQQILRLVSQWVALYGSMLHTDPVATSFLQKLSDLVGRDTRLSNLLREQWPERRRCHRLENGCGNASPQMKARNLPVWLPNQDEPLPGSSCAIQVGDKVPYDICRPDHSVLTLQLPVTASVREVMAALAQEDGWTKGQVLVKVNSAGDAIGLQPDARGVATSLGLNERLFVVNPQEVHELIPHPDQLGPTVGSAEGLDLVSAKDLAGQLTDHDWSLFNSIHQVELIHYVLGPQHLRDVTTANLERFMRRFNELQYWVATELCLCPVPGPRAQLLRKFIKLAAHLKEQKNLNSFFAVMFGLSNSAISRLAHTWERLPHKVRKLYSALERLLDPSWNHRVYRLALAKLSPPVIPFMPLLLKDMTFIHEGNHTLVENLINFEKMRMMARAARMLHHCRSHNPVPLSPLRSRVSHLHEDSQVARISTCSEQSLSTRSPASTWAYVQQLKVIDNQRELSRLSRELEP
N-terminal Xaa-Pro-Lys N-methyltransferase 1 (Homo sapiens), sequence (Q9BV86 whole entry, looked up): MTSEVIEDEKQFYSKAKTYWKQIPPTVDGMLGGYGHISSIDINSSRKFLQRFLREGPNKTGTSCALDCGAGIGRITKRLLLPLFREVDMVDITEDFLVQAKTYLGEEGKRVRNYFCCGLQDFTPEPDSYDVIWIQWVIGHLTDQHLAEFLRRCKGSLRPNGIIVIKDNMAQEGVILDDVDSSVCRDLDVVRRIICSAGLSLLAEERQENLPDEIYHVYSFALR

Cc1cccc(CNc2ncnc3ccc(-c4ccoc4)cc23)c1
inactive: activity change, negative = inhibition [1] -19.9% | activity change, negative = inhibition [3] -14.2% | activity, negative = inhibition [4] -30% | Potency [5] > 46000 nM | Potency [6] > 46000 nM | outcome [7] | outcome [9] | outcome [10] | activity change, negative = inhibition [11] -3% | Potency [12] | Potency [13] | Potency [14]
6.71%: max response [11, 29]
11.4%: max response [11, 28]
active: Potency [2] 3980 nM | Potency [8] 7940 nM

CC(C)(C)c1ccc(-c2csc(N3CCC(C(N)=O)CC3)n2)cc1
inactive: Potency [13] | Potency [15]

c1cncc(CNc2ncnc3ccc(-c4ccoc4)cc23)c1
inactive: activity change, negative = inhibition [3] 2.59% | activity, negative = inhibition [4] -13.4% | Potency [5] > 46000 nM | Potency [6] > 46000 nM | outcome [7] | Potency [16] | Potency [18] | Potency [12] | Potency [13] | Potency [14]
active: Potency [2] 316 nM | Potency [17] 1580 nM | Potency [8] 25.1 nM | Potency [19] 2820 nM | Potency [20] 1580 nM | Potency [21] 794 nM

Cc1cccc(CNc2ncnc3ccc(-c4cccnc4)cc23)c1
-7.82%: max response [11, 28]
-4.88%: max response [11, 29]
inactive: Potency [6] > 46000 nM | outcome [7] | Potency [18] | outcome [9] | outcome [10] | activity change, negative = inhibition [11] 2.99% | Potency [12] | Potency [13] | Potency [14]
active: Potency [2] 316 nM

Cc1cnc(NC(=O)c2cc(S(=O)(=O)N(C)C)ccc2N2CCCC2)s1
active: Potency [22] 8910 nM
inactive: Potency [13]

COc1cccc(-c2ccc3ncnc(N(C)Cc4ccco4)c3c2)c1
active: Potency [2] 1260 nM | Potency [8] 2000 nM | Potency [19] 2000 nM | Potency [20] 1780 nM | Potency [21] 562 nM
8.44%: max response [11, 28]
7.63%: max response [11, 29]
inactive: Potency [23] > 11400 nM | activity change, negative = inhibition [1] -18.7% | activity change, negative = inhibition [3] -8.47% | activity, negative = inhibition [4] -14.9% | Potency [6] > 46000 nM | outcome [7] | Potency [16] | Potency [18] | activity change, negative = inhibition [11] 1.9% | Potency [12] | Potency [13] | Potency [14] | Potency [24] | outcome [25] | activation [26] 8.39% [at 17.1 µM] | activity change, negative = inhibition [27] -12.8% [at 12.7 µM]
